Data reported in PubChem BioAssay (NCI).
About 79,000 compounds went through this panel and 15% of them were active in at least one assay; those are over-represented in the sample as a whole. The source made the active and inactive calls. No stated cut-off is given here; in the data, active means growth inhibition above about 70%; inactive means the rest.

Experiments:
[1] = NCI Yeast Anticancer Drug Screen. Data for the rad52 strain (AID 147);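 further: 0% = growth of vehicle-treated control cultures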; settings: S. cerevisiae rad52 mutant growth inhibition, active compounds read high
How it was run: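 Growth of repair-deficient yeast cells was compared between compound-treated and vehicle-treated cultures to give percent inhibition.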

[2] = NCI Yeast Anticancer Drug Screen. Data for the wt1 strain (AID 149);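 further: 0% = growth of vehicle-treated wt1 cultures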; settings: S. cerevisiae wt1 strain (SPY 50644) growth inhibition, active compounds read high
How it was run: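 Growth inhibition read against vehicle controls after compound exposure of the wt1 yeast strain.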

[3] = NCI Yeast Anticancer Drug Screen. Data for the rad50EPP+ strain (AID 151);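 further: 0% = growth of vehicle-treated control cultures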; settings: S. cerevisiae rad50 mutant strain, active compounds read high
How it was run: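 Measured: growth inhibition of rad50EPP+ yeast. Reference: vehicle-treated controls. Screen uses strains with defined genetic alterations in DNA damage repair or cell cycle control.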

[4] = NCI Yeast Anticancer Drug Screen. Data for the mgt1 strain (AID 153); settings: S. cerevisiae mgt1 mutant growth inhibition, active compounds read high
How it was run: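 Compounds were applied to mgt1 mutant yeast, and growth was then compared against vehicle-treated control cultures to give percent inhibition.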

[5] = NCI Yeast Anticancer Drug Screen. Data for the rad50 strain (AID 155);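 further: 0% = growth of vehicle-only cultures of the same strain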; settings: S. cerevisiae rad50 strain growth inhibition, active compounds read high
How it was run: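 Readout: growth inhibition relative to vehicle-treated cultures. Compound exposure was carried out in a genetically defined yeast strain deficient in DNA damage repair.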

[6] = NCI Yeast Anticancer Drug Screen. Data for the mec2-1 strain (AID 157); settings: S. cerevisiae mec2-1 strain, active compounds read high
How it was run: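 Compounds were applied to mec2-1 yeast cells. Their growth was then compared with that of vehicle-treated cultures to give growth inhibition.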

[7] = NCI Yeast Anticancer Drug Screen. Data for the sgs1 mgt1 strain (AID 161);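 further: 0% = growth of cultures given vehicle only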; settings: S. cerevisiae sgs1 mgt1 strain, active compounds read high
How it was run: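 Percent growth inhibition was derived by comparing compound-exposed mutant yeast with vehicle-exposed cultures. The strain carries alterations in DNA damage repair.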

[8] = NCI Yeast Anticancer Drug Screen. Data for the CLN2oe strain (AID 163);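 further: 0% = growth of vehicle-only control cultures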; settings: S. cerevisiae CLN2oe strain, active compounds read high
How it was run: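 Cells of an engineered yeast line with disturbed cell-cycle regulation are treated with compound. Inhibition of growth is then calculated relative to the vehicle-treated reference.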

[9] = NCI Yeast Anticancer Drug Screen. Data for the cln2 rad14 strain (AID 165);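 further: 0% = growth equal to vehicle treated cultures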; settings: S. cerevisiae cln2 rad14 strain, active compounds read high
How it was run: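 Strain: cln2 rad14 yeast, altered in cell cycle control and DNA damage repair. Read-out: growth inhibition vs vehicle.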

[10] = NCI Yeast Anticancer Drug Screen. Data for the bub3 strain (AID 167); settings: S. cerevisiae bub3 mutant strain, active compounds read high
How it was run: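 Readout: yeast growth inhibition, expressed relative to vehicle-only wells. The test organism is a mutant strain from a panel with lesions in DNA repair or checkpoint genes.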

[11] = NCI Yeast Anticancer Drug Screen. Data for the wt2 strain (AID 169);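 further: 0% = growth of vehicle-treated yeast cultures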; settings: S. cerevisiae wt2 strain growth inhibition, active compounds read high
How it was run: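 Growth of compound-treated yeast is measured and expressed as inhibition relative to vehicle-only controls.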

[12] = NCI Yeast Anticancer Drug Screen. Data for the mlh1 strain (AID 171);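 further: 0% = growth of vehicle-treated control cultures of the same strain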; settings: S. cerevisiae mlh1 strain growth inhibition, active compounds read high
How it was run: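 Test agents were incubated with yeast bearing a defined DNA damage repair or cell cycle control alteration; values are growth inhibition normalised to vehicle-treated cultures.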

[13] = NCI Yeast Anticancer Drug Screen. Data for the sgs1 strain (AID 173);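 further: 0% = growth of vehicle-only control cultures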; settings: S. cerevisiae sgs1 mutant, active compounds read high
How it was run: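 Strain with an altered DNA repair or cell cycle pathway exposed to compound. Growth then measured. Value = inhibition versus vehicle control.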

[14] = NCI Yeast Anticancer Drug Screen. Data for the mlh1 rad18 strain (AID 175); settings: S. cerevisiae mlh1 rad18 strain growth inhibition, active compounds read high
How it was run: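 A repair-deficient yeast strain is exposed to test compound, and growth is scored relative to vehicle-treated controls.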

[15] = NCI Yeast Anticancer Drug Screen. Data for the rad14 strain (AID 159);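 further: 0% = growth of vehicle-treated control cultures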; settings: S. cerevisiae rad14 strain growth inhibition, active compounds read high
How it was run: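 Growth inhibition vs vehicle controls; genetically altered yeast strain (DNA damage repair defect) treated with test compounds.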

[16] = NCI Yeast Anticancer Drug Screen. Data for the rad18 strain (AID 177); settings: S. cerevisiae rad18 mutant growth inhibition, active compounds read high
How it was run: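 DNA-repair-defective yeast; compound treatment; growth inhibition scored against vehicle.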

[17] = at 5.0 µM (retest, dose inferred, filed as 0.5)
[18] = at 50.0 µM (retest, dose inferred, filed as 5.0)

Measured: growth inhibition

CCOP(=S)(S)OCC.[Pd]
inactive: [1]; at 1.2 µM 5% | [1]; at 3.7 µM 45% | [2]; at 1.2 µM 2% | [2]; at 3.7 µM 55% | [3]; at 1.2 µM 0% | [3]; at 3.7 µM 11% | [3]; at 11.0 µM 24% | [3]; at 33.0 µM 20% | [3]; at 100.0 µM 8% | [4]; at 1.2 µM -2% | [4]; at 3.7 µM 17% | [4]; at 11.0 µM 68% | [5]; at 1.2 µM 12% | [5]; at 3.7 µM 57% | [5]; [17] 67% | [5]; [18] 32% | [6]; at 1.2 µM 10% | [6]; at 3.7 µM 67% | [6]; [18] 51% | [6]; at 50.0 µM 67.9% | [7]; [17] 57% | [7]; [18] 36% | [8]; at 1.2 µM -3% | [8]; at 3.7 µM 20% | [8]; at 11.0 µM 59% | [9]; [17] 23% | [9]; [18] 9% | [10]; at 1.2 µM 6% | [10]; at 3.7 µM 63% | [11]; at 1.2 µM -2% | [11]; at 3.7 µM 59% | [12]; at 1.2 µM 4% | [12]; at 3.7 µM 56% | [13]; at 1.2 µM 13% | [14]; [18] 56%
active: [1]; at 11.0 µM 75% | [1]; at 33.0 µM 82% | [1]; at 100.0 µM 80% | [2]; at 11.0 µM 93% | [2]; at 33.0 µM 89% | [2]; at 100.0 µM 83% | [4]; at 33.0 µM 82% | [4]; at 100.0 µM 82% | [5]; at 11.0 µM 95% | [5]; at 33.0 µM 91% | [5]; at 50.0 µM 79.4% | [5]; at 100.0 µM 92% | [6]; [17] 80% | [6]; at 11.0 µM 95% | [6]; at 33.0 µM 87% | [6]; at 100.0 µM 85% | [7]; at 50.0 µM 76.1% | [8]; at 33.0 µM 76% | [8]; at 100.0 µM 77% | [9]; at 50.0 µM 76.5% | [10]; [17] 84% | [10]; at 11.0 µM 94% | [10]; at 33.0 µM 90% | [10]; [18] 86% | [10]; at 50.0 µM 80.9% | [10]; at 100.0 µM 83% | [11]; at 11.0 µM 95% | [11]; at 33.0 µM 91% | [11]; at 100.0 µM 85% | [12]; at 11.0 µM 94% | [12]; at 33.0 µM 88% | [12]; at 100.0 µM 84% | [13]; at 3.7 µM 77% | [13]; at 11.0 µM 95% | [13]; at 33.0 µM 93% | [13]; at 100.0 µM 88% | [14]; [17] 83% | [14]; at 50.0 µM 79.5%

COC(=O)C1=C(C(=O)OC)C2OC1c1cc3ccccc3cc12
active: [1]; at 11.0 µM 79% | [1]; at 33.0 µM 97% | [1]; at 100.0 µM 98% | [2]; at 33.0 µM 97% | [2]; at 100.0 µM 99% | [3]; at 11.0 µM 79% | [3]; at 33.0 µM 93% | [3]; at 100.0 µM 96% | [4]; at 11.0 µM 93% | [4]; at 33.0 µM 99% | [4]; at 100.0 µM 99% | [5]; [17] 76% | [5]; at 11.0 µM 76% | [5]; at 33.0 µM 97% | [5]; [18] 100% | [5]; at 50.0 µM 99.6% | [5]; at 100.0 µM 98% | [6]; at 11.0 µM 86% | [6]; at 33.0 µM 99% | [6]; [18] 100% | [6]; at 50.0 µM 99.6% | [6]; at 100.0 µM 99% | [15]; at 33.0 µM 99% | [15]; at 100.0 µM 99% | [7]; [17] 92% | [7]; [18] 100% | [7]; at 50.0 µM 99.7% | [9]; [18] 99% | [9]; at 50.0 µM 99.4% | [10]; at 1.2 µM 75% | [10]; at 3.7 µM 87% | [10]; at 11.0 µM 89% | [10]; at 33.0 µM 99% | [10]; [18] 99% | [10]; at 50.0 µM 99.4% | [10]; at 100.0 µM 99% | [11]; at 11.0 µM 76% | [11]; at 33.0 µM 99% | [11]; at 100.0 µM 99% | [12]; at 11.0 µM 85% | [12]; at 33.0 µM 99% | [12]; at 100.0 µM 99% | [13]; at 11.0 µM 89% | [13]; at 33.0 µM 99% | [13]; at 100.0 µM 99% | [14]; [17] 96% | [14]; [18] 99% | [14]; at 50.0 µM 99.5% | [16]; at 11.0 µM 92% | [16]; at 33.0 µM 98% | [16]; at 100.0 µM 99%
inactive: [1]; at 1.2 µM 21% | [1]; at 3.7 µM 33% | [2]; at 1.2 µM 7% | [2]; at 3.7 µM 14% | [2]; at 11.0 µM 37% | [3]; at 1.2 µM 34% | [3]; at 3.7 µM 57% | [4]; at 1.2 µM 27% | [4]; at 3.7 µM 44% | [5]; at 1.2 µM 18% | [5]; at 3.7 µM 37% | [6]; at 1.2 µM 59% | [6]; at 3.7 µM 58% | [6]; [17] 58% | [15]; at 1.2 µM 18% | [15]; at 3.7 µM 24% | [15]; at 11.0 µM 66% | [9]; [17] 16% | [10]; [17] 64% | [11]; at 1.2 µM 13% | [11]; at 3.7 µM 29% | [12]; at 1.2 µM 19% | [12]; at 3.7 µM 35% | [13]; at 1.2 µM 24% | [13]; at 3.7 µM 45% | [16]; at 1.2 µM 50% | [16]; at 3.7 µM 60%

O=c1oc2ccccc2c(O)c1C(c1ccc2ccccc2c1)c1c(O)c2ccccc2oc1=O
active: [1]; at 100.0 µM 97% | [2]; at 100.0 µM 98% | [5]; [18] 93% | [5]; at 50.0 µM 73.7% | [5]; at 100.0 µM 97% | [6]; at 33.0 µM 76% | [6]; [18] 78% | [6]; at 50.0 µM 86.5%
inactive: [1]; at 1.2 µM -8% | [1]; at 3.7 µM 12% | [1]; at 11.0 µM 21% | [1]; at 33.0 µM 64% | [2]; at 1.2 µM -10% | [2]; at 3.7 µM 4% | [2]; at 11.0 µM 1% | [2]; at 33.0 µM 50% | [3]; at 1.2 µM 6% | [3]; at 3.7 µM 41% | [3]; at 11.0 µM 51% | [3]; at 33.0 µM 50% | [3]; at 100.0 µM 46% | [5]; at 1.2 µM 12% | [5]; at 3.7 µM 10% | [5]; [17] 47% | [5]; at 11.0 µM 17% | [5]; at 33.0 µM 58% | [6]; at 1.2 µM 10% | [6]; at 3.7 µM 15% | [6]; [17] 17% | [6]; at 11.0 µM 31%
